# Pol beta inh – qHTS Assay for Inhibitors of DNA Polymerase Beta | P06746 | Pol beta primer extension/strand displacement, fluorescence kinetic | 1.3% of 340,000 active | AID 485314, 2010 | Potency, µM (doses to about 114 µM), for inactives: at the highest dose activity change, negative = inhibition, most hits filed as inhibitors; further: on the % scale 0 is the no-effect control and ±100 the full control effect
#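 Pol beta (10 nM) was preincubated with compound for 15 min at room temperature. The reaction was then started with 50 nM substrate and read immediately and after a further 10 min at room temperature.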
# TDP1 block – qHTS Assay for Inhibitors of Tyrosyl-DNA Phosphodiesterase (TDP1); recombinant TDP1, AlphaScreen DNA substrate cleavage; Potency, µM (highest dose often 130 µM), inactives show at the top dose activity change, negative = inhibition, usual class: inhibitors; 0.28% of 350,000 active; AID 485290, 2010; further: on the % scale 0 is the no-effect control and ±100 the full control effect; nearly all actives have a fitted effect of over 40% in size
#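 AlphaScreen read-out: signal falls as enzyme removes the 3' tyrosine-FITC from a 5'-biotinylated DNA oligo (15 nM, 5 min, RT). Enzyme was E. coli-made recombinant Tdp1 at 1 nM, exposed to compound for 15 min beforehand; beads 10 ug/ml, 10 min.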
# Pol kappa inh – qHTS for Inhibitors of Polymerase Kappa | purified Pol kappa, fluorescent DNA synthesis assay, 10 min | Potency, µM (top dose mostly 107 µM), for the others: top-dose activity, negative = inhibition, most hits filed as inhibitors | 0.53% of 400,000 active | AID 588579, 2011; further: on the % scale 0 is the no-effect control and ±100 the full control effect
#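 First, compounds were pin-transferred onto 10 nM Pol kappa. After 15 min at room temperature, substrate was added to 50 nM final. Fluorescence was then measured kinetically at 0 and 10 min.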
# POLH inh – qHTS for Inhibitors of Polymerase Eta; DNA polymerase eta (Homo sapiens), Q9Y253; recombinant Pol eta, fluorescent DNA replication assay; Potency, µM (highest dose often 114 µM), for inactives: top-dose activity change, negative = inhibition, hits mostly inhibitors; 1.2% of 390,000 active; AID 588591, 2011; further: on the % scale 0 is the no-effect control and ±100 the full control effect
#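 Pol eta at 10 nM preincubated with compounds 15 min at room temperature; reaction started with fluorescent substrate (50 nM final) and read kinetically at 0 and 10 min.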
# Pol iota inh – qHTS for Inhibitors of Polymerase Iota; DNA polymerase iota (Homo sapiens), Q9UNA4; Pol iota fluorescent replication assay, 10 min; Potency, µM (top dose mostly 115 µM), for the others: at the highest dose activity, negative = inhibition, usual class: inhibitors; 1% of 390,000 active
#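 Fluorescent replication assay read twice, at 0 min and 10 min after adding 50 nM (final) substrate. Enzyme (10 nM) and compounds were first incubated 15 min at room temperature; enzyme-free buffer wells were negative controls.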
# * hit, by the source's call; ? = inconclusive; nt = no result given; [ ] = dose if it differs, or a comment. Only some compounds are listed: those with a hit (about 2.4% of all), similar ones and a draw of the others. The call rests on the fitted dose curve; in most records, active means well fitted curve in the direction sought with a large enough effect; inconclusive means small, poorly fitted or top-dose-only effect, or another doubt; inactive means no such curve, though single readings can be large; an effect the other way counts as inactive or inconclusive. Potency means the concentration at half of the fitted maximal effect.
SMILES,Pol beta inh,TDP1 block,Pol kappa inh,POLH inh,Pol iota inh
CCN1CCc2nc3sc(C(=O)c4ccccc4)c(N)c3cc2C1,10%,5%,-16%,4%,69%
CCN(C(=O)c1c(C)oc2ncnc(N3CCCCC3)c12)c1cc(C)ccc1C,7%,5%,0%,-18%,34%
Cc1cc(C)cc(NC2=C(N)C(=O)c3ccccc3C2=O)c1,-7%,nt,5%[60.1 µM],-8%,7.9µM*
CC(C)[C@H](NC(=O)c1ccco1)C(=O)OCC(=O)Nc1cccc(F)c1,20%,5%,-5%,-18%,90%
CC(NC(=O)COC(=O)c1ccc([N+](=O)[O-])s1)c1ccccc1 (centres undefined),16µM*,2%,-25%,?,?
O=C(c1ccccc1O)N(Cc1ccco1)Cc1ccco1,nt,-3%,nt,nt,nt
COc1ccc(-c2coc3cc(O)ccc3c2=O)c(O)c1O,nt,nt,1.8µM*,nt,nt
O=C(N/N=C/c1cn(-c2ccccc2)nc1-c1ccc2c(c1)OCCO2)c1ccncc1,-14%,50µM*,-26%,-15%,?
O=C(COC(=O)c1ccco1)NCc1ccco1,-6%,-2%,-4%,-8%,-16%
Cc1ccccc1-c1cc2c(nn1)-c1ccccc1C2=O,-2%,6%,-6%,-14%,16µM*
Cc1cc(C=O)cc(C)c1[N+](=O)[O-],nt,nt,16%,nt,1%
O=S1(=O)N=C(Oc2cccc(-c3ccccc3)c2)c2ccccc21,nt,2%,nt,nt,nt
CC1CCCN(C(=S)SCC(=O)c2cc(Br)cc(Br)c2O)C1 (centres undefined),16µM*,9%,25µM*,-17%,22µM*
CCOC(=O)N1CCN(C(=O)c2ccc3c(c2)NC(=O)/C(=C\c2ccc(OC)c(OC)c2)S3)CC1,-19%,2%,25µM*,-7%,18µM*
CC(C)(C)OC(=O)N1CCC(c2c(C(=O)N3CCCCC3)cnn2-c2ccccc2Cl)CC1,6%,0%,-3%,-15%,40%
COc1ccc(/C=C2\SC(N)=NC2=O)cc1Br,40µM*,nt,-20%,?,?
Cc1cnc(C(=O)OCC(=O)Nc2sc3c(c2C#N)CCC3)cn1,nt,1%,-24%,22µM*,?
O=C(O)COc1ccccc1/C=N/NC(=O)c1cc2ccccc2cc1O,-11%,7%,?,-5%,14µM*
Cc1cc(C)cc(NS(=O)(=O)c2ccc3[nH]cc(C(=O)N(C)Cc4ccccc4)c(=O)c3c2)c1,-23%,2%,-7%,-8%,?
O=S(=O)(c1ccc(Cl)cc1)c1nnn2c1nc(NC1CCCCC1)c1sccc12,32µM*,3%,-19%,-29%,6%
c1cc2[nH]snc2c2nc(C3CC3)nc12,4%,2%,-8%,79µM*,?
Cc1nc(-c2ccc(O)c(O)c2)cs1,?,2%,-4%,-21%,6%
Cc1ccccc1OCC(=O)NCC(=O)OCc1cccc2ccccc12,nt,0%,-6%,nt,30%
CC1=NN(c2ccccc2)C(=O)/C1=C\c1c(C)[nH]n(-c2ccccc2)c1=O,4%,6%,-7%,-11%,6%
Cc1ccccc1OCC(=O)NCC(=O)OCC(=O)c1ccc(Br)cc1,nt,1%,5%,nt,16%
CSc1nc2c(sc3ccccc32)c(=O)n1Cc1ccc(C)cc1,-1%,-11%,-1%[60.1 µM],-16%,7%

# Screening data: PubChem, National Center for Advancing Translational Sciences (NCATS)
